# Assays:
# Test in all cases: DAPPL (digital affinity profiling via proximity ligation, sequencing); 10 mM Tris-HCl pH 7.5, 50 mM NaCl, 1 mM DTT, 4% glycerol, room temperature, 30 min; GST-TFs on glutathione beads, 16-mer random dsDNA library, 0.1% formaldehyde crosslink after washing; high values mean tight binding
# FEV = molecular target: T1, FEV (Homo sapiens, UniProt Q99581 1-238); conditions: protein: recombinant; tags: N-terminal GST; dsDNA, one strand shown
# T1 sequence: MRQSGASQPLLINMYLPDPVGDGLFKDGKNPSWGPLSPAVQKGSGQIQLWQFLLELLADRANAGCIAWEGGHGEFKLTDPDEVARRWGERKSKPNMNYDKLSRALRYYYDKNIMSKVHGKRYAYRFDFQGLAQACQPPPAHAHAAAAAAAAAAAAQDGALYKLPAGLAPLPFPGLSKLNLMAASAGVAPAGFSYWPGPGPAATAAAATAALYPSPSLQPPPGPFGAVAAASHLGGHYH
# Method in brief: (§1)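 Pools were built from human transcription factors expressed in yeast as GST fusions, captured on glutathione beads and DNA-barcoded, along with a tag-only sample. Incubation with 200 nmole of a 16-mer random double-stranded DNA library lasted 30 min at room temperature in Tris/NaCl/DTT/glycerol buffer, and was followed by washing, 0.1% formaldehyde crosslinking, proximity ligation, PCR amplification and Illumina NextSeq500 sequencing. Binding signal is the quotient of each hexamer's read frequency for a factor and its frequency for the tag-only sample.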
# ETV5 = ETV5 (Homo sapiens, UniProt P41161 1-510); conditions: protein: recombinant; tags: N-terminal GST; dsDNA, one strand shown
# Method in brief: as §1
# HSF1 = HSF1 (Homo sapiens, UniProt Q00613 1-529); conditions: protein: recombinant; tags: N-terminal GST; chain copies: 3; dsDNA, one strand shown
# Method in brief: as §1
# SPIC = molecular target: T2, SPIC (Homo sapiens, UniProt Q8N5J4 1-248); conditions: protein: recombinant; tags: N-terminal GST; dsDNA, one strand shown
# T2 sequence: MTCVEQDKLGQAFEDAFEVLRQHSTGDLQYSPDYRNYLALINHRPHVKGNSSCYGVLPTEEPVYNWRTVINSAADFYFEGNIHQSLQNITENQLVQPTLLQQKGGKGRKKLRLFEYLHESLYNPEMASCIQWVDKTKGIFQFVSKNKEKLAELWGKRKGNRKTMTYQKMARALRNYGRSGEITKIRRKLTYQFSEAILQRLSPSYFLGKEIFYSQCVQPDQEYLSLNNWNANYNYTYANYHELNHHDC
# Method in brief: as §1
# ELF4 = ELF4 (Homo sapiens, UniProt Q99607 1-663); conditions: protein: recombinant; tags: N-terminal GST; dsDNA, one strand shown
# Method in brief: as §1
# ELK4 = molecular target: T3, ELK4 (Homo sapiens, UniProt P28324-2 1-405); conditions: protein: recombinant; tags: N-terminal GST; dsDNA, one strand shown
# T3 sequence: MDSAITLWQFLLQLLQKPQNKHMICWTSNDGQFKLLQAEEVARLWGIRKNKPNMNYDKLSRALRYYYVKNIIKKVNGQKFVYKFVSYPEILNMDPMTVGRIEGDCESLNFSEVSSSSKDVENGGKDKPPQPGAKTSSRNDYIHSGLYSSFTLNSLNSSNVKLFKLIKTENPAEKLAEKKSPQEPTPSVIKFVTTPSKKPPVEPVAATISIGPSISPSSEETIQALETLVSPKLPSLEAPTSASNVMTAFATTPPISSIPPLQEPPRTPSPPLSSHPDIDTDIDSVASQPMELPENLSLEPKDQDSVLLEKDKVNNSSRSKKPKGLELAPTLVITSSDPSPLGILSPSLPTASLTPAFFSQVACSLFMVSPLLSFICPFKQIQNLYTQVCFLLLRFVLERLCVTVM
# Method in brief: as §1
# ETV2 = molecular target: T4, ETV2 (Homo sapiens, UniProt O00321 1-342); conditions: protein: recombinant; tags: N-terminal GST; dsDNA, one strand shown
# T4 sequence: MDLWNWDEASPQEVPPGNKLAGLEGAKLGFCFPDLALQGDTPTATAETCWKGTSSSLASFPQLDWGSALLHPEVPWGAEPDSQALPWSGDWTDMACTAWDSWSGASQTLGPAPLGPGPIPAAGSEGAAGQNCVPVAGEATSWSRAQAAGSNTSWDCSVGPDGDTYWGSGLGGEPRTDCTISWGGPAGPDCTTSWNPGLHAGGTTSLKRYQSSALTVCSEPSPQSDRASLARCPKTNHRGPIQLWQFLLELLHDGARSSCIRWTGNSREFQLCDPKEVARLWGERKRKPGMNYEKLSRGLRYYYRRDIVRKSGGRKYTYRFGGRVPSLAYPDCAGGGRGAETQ
# Method in brief: as §1
# ELF3 = molecular target: T5, ELF3 (Homo sapiens, UniProt P78545 1-371); conditions: protein: recombinant; tags: N-terminal GST; dsDNA, one strand shown
# T5 sequence: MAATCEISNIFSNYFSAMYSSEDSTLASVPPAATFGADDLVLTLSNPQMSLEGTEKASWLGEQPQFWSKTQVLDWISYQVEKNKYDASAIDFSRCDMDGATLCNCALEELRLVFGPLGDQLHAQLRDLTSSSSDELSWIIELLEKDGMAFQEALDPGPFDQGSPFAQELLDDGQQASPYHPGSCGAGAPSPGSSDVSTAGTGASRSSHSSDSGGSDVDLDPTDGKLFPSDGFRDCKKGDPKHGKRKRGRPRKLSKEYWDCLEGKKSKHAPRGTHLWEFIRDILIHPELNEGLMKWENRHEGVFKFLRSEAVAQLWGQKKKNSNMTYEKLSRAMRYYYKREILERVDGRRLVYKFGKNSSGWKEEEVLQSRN
# Method in brief: as §1
# CRX = CRX (Homo sapiens, UniProt O43186 1-299); conditions: protein: recombinant; tags: N-terminal GST; dsDNA, one strand shown
# Method in brief: as §1
# ETV1 = ETV1 (Homo sapiens, UniProt P50549 1-477); conditions: protein: recombinant; tags: N-terminal GST; dsDNA, one strand shown
# Method in brief: as §1
# ERF = molecular target: T6, ERF (Homo sapiens, UniProt P50548 1-548); conditions: protein: recombinant; tags: N-terminal GST; dsDNA, one strand shown
# T6 sequence: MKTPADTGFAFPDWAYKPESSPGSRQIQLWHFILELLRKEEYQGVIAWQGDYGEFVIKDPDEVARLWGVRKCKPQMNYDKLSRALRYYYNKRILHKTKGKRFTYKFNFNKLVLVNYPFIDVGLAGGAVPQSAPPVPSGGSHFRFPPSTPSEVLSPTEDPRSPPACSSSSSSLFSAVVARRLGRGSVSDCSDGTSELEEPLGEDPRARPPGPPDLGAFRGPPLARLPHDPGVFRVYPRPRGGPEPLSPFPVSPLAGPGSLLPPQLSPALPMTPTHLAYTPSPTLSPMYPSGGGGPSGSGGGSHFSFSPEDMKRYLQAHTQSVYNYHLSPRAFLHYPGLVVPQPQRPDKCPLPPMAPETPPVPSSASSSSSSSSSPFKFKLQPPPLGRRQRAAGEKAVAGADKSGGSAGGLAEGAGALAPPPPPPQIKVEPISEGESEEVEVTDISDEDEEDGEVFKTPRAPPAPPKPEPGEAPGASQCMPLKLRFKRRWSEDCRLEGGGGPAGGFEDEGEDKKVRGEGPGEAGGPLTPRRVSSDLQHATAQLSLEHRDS
# Method in brief: as §1
# ETV3L = molecular target: T7, ETV3L (Homo sapiens, UniProt Q6ZN32 1-361); conditions: protein: recombinant; tags: N-terminal GST; dsDNA, one strand shown
# T7 sequence: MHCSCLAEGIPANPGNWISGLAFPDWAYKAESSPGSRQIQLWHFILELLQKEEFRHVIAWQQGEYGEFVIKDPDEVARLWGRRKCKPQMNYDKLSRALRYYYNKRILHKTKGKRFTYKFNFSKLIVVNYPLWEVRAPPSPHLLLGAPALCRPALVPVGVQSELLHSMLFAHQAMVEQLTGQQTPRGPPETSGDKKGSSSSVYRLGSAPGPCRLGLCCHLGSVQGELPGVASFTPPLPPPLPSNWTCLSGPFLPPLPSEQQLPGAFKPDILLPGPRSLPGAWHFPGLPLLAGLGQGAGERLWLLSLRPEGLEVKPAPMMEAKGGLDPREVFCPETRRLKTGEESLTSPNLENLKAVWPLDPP
# Method in brief: as §1
# ETS2 = molecular target: T8, ETS2 (Homo sapiens, UniProt P15036 1-469); conditions: protein: recombinant; tags: N-terminal GST; dsDNA, one strand shown
# T8 sequence: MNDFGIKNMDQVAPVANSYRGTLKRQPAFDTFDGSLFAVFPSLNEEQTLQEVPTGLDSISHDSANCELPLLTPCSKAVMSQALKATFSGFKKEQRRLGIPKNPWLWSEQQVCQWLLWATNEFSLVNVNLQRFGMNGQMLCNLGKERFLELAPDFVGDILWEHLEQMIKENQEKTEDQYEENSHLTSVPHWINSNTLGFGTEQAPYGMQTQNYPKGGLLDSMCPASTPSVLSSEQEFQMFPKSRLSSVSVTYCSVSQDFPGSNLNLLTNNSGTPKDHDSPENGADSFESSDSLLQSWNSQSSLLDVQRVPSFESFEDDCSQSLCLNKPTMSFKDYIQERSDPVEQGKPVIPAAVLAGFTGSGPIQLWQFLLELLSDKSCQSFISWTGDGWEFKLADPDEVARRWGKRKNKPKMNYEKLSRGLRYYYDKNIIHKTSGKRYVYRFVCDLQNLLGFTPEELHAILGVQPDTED
# Method in brief: as §1
# SPDEF = molecular target: T9, SPDEF (Homo sapiens, UniProt O95238 1-335); conditions: protein: recombinant; tags: N-terminal GST; dsDNA, one strand shown
# T9 sequence: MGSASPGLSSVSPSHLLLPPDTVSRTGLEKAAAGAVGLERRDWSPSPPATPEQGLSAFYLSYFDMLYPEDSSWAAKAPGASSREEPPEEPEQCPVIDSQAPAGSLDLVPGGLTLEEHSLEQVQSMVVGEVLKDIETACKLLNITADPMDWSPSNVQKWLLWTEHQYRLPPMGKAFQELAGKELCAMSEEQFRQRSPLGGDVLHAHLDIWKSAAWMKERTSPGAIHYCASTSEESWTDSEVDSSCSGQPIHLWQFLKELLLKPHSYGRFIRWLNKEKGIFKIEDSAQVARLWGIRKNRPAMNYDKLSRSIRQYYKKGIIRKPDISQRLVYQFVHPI
# Method in brief: as §1
# ETV7 = molecular target: T10, ETV7 (Homo sapiens, UniProt Q9Y603 1-341); conditions: protein: recombinant; tags: N-terminal GST; dsDNA, one strand shown
# T10 sequence: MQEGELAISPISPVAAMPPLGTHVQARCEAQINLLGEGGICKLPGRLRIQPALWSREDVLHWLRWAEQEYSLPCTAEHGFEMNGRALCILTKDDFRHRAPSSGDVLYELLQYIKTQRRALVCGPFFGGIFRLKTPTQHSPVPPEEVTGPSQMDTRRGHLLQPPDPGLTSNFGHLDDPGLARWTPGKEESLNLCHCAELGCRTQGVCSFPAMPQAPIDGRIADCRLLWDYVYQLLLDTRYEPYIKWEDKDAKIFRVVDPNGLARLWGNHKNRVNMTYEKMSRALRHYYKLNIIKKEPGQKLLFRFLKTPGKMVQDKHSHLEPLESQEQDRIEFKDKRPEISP
# Method in brief: as §1
# ELF5 = molecular target: T11, ELF5 (Homo sapiens, UniProt Q9UKW6-2 1-255); conditions: protein: recombinant; tags: N-terminal GST; dsDNA, one strand shown
# T11 sequence: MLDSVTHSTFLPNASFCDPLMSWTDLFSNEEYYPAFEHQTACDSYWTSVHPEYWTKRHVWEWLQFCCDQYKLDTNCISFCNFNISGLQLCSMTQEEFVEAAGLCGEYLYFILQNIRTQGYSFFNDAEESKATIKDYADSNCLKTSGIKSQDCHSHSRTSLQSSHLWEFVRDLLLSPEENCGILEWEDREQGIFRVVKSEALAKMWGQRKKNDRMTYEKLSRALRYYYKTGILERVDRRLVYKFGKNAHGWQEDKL
# Method in brief: as §1
# ETV3 = molecular target: T12, ETV3 (Homo sapiens, UniProt P41162-2 1-143); conditions: protein: recombinant; tags: N-terminal GST; dsDNA, one strand shown
# T12 sequence: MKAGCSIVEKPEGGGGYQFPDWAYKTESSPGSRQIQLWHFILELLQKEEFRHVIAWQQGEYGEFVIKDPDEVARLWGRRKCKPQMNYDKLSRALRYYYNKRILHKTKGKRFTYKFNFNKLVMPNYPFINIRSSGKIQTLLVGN
# Method in brief: as §1
# ETV6 = ETV6 (Homo sapiens, UniProt P41212 1-452); conditions: protein: recombinant; tags: N-terminal GST; dsDNA, one strand shown
# Method in brief: as §1
# Chain of ETV6 (P41212 whole entry): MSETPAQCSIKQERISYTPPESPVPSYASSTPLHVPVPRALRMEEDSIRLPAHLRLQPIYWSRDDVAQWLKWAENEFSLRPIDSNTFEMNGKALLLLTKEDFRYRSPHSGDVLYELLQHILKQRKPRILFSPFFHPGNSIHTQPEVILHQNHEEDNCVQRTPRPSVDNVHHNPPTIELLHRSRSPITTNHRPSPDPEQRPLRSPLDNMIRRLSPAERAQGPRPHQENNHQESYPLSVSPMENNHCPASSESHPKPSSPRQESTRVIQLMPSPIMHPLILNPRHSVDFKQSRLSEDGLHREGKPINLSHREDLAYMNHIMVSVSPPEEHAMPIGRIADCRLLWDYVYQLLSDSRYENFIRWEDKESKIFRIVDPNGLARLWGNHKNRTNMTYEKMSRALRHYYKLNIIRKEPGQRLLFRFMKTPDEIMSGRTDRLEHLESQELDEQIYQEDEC
# Chain of ELF4 (Q99607 whole entry): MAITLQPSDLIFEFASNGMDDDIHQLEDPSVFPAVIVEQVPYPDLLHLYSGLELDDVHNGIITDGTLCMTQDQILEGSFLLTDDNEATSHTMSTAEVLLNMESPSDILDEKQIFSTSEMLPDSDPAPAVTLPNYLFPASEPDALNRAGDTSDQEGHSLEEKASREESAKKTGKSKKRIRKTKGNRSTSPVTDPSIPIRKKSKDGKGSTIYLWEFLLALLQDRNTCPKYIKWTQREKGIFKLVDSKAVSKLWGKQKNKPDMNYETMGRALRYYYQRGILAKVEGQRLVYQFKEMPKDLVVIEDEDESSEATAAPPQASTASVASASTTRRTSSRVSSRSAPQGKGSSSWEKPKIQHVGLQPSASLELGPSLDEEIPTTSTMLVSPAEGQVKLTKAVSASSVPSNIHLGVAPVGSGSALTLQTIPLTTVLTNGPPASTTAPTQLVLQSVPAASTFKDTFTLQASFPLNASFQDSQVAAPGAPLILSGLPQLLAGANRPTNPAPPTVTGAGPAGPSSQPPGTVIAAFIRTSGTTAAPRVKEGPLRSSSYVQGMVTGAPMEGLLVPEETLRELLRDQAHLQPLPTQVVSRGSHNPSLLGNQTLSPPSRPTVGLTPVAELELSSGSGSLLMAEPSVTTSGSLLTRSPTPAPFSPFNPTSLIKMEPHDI
# Chain of HSF1 (Q00613 whole entry): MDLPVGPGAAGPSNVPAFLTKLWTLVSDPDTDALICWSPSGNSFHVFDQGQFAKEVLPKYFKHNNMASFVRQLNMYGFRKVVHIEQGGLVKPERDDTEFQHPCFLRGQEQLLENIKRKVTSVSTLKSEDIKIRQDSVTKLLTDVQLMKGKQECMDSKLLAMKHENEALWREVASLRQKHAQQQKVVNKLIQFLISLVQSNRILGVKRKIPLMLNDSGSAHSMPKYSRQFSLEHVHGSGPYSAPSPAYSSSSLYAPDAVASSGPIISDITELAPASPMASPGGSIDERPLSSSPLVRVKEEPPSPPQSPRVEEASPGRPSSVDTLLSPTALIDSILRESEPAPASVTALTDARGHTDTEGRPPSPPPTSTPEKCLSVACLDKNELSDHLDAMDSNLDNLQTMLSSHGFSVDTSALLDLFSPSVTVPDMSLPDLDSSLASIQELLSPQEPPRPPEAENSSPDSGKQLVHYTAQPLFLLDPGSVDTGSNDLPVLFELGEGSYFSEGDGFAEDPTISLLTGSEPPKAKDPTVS
# Chain of ETV1 (P50549 whole entry): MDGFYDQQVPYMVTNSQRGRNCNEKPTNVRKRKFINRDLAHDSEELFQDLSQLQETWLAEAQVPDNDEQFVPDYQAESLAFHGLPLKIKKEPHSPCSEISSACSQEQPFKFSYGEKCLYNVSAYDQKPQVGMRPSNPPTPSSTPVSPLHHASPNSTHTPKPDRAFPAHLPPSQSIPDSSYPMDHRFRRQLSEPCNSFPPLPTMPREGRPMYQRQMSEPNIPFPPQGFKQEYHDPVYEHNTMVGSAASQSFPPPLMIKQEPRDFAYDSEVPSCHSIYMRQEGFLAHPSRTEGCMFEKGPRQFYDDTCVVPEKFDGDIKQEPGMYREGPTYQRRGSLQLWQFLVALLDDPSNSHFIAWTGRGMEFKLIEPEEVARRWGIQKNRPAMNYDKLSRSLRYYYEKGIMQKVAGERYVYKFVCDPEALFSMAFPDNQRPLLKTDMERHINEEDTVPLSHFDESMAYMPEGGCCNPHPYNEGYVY
# Chain of ETV5 (P41161 whole entry): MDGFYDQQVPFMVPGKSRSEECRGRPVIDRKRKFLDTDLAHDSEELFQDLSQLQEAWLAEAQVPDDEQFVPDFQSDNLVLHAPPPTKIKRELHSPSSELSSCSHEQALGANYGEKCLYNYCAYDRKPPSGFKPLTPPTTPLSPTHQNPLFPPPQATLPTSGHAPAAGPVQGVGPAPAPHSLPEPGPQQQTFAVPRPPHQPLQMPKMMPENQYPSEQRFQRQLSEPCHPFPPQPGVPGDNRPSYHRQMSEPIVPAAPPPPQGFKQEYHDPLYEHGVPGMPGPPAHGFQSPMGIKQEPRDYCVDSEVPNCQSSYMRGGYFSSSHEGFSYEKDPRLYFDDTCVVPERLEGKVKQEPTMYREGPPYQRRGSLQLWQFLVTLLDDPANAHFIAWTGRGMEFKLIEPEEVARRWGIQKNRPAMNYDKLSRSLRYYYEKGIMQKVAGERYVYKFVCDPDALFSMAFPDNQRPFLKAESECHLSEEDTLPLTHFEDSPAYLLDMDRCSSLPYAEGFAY
# Chain of CRX (O43186 whole entry): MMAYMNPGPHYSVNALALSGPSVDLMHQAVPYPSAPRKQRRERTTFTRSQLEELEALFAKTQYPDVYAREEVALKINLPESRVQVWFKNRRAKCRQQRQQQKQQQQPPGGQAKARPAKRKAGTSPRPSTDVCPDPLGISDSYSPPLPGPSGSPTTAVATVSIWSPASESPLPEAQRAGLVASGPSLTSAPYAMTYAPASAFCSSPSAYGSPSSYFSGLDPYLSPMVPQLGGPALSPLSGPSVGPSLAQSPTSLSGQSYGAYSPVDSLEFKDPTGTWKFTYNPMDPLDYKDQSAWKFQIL
sequence,measurement,setting,value
AATAAT,binding signal,FEV,"1.28 fold enrichment (6-mer frequency, TF over GST control)"
same,binding signal,ETV5,"1.35 fold enrichment (6-mer frequency, TF over GST control)"
same,binding signal,HSF1,"1.93 fold enrichment (6-mer frequency, TF over GST control)"
same,binding signal,SPIC,"1.31 fold enrichment (6-mer frequency, TF over GST control)"
same,binding signal,ELF4,"1.24 fold enrichment (6-mer frequency, TF over GST control)"
same,binding signal,ELK4,"1.22 fold enrichment (6-mer frequency, TF over GST control)"
same,binding signal,ETV2,"1.34 fold enrichment (6-mer frequency, TF over GST control)"
same,binding signal,ELF3,"1.42 fold enrichment (6-mer frequency, TF over GST control)"
same,binding signal,CRX,"2.41 fold enrichment (6-mer frequency, TF over GST control)"
same,binding signal,ETV1,"1.24 fold enrichment (6-mer frequency, TF over GST control)"
same,binding signal,ERF,"1.52 fold enrichment (6-mer frequency, TF over GST control)"
same,binding signal,ETV3L,"1.35 fold enrichment (6-mer frequency, TF over GST control)"
same,binding signal,ETS2,"1.42 fold enrichment (6-mer frequency, TF over GST control)"
same,binding signal,SPDEF,"1.21 fold enrichment (6-mer frequency, TF over GST control)"
same,binding signal,ETV7,"1.23 fold enrichment (6-mer frequency, TF over GST control)"
same,binding signal,ELF5,"1.29 fold enrichment (6-mer frequency, TF over GST control)"
same,binding signal,ETV3,"1.27 fold enrichment (6-mer frequency, TF over GST control)"
same,binding signal,ETV6,"1.34 fold enrichment (6-mer frequency, TF over GST control)"

# — article PMC7862700, “An all-to-all approach to the identification of sequence-specific readers for epigenetic DNA modifications on cytosine”
